We go through 40 molecules from PubChem BioAssay (NCATS).

Records with an inconclusive call do not appear. Activity calls are given as the source filed them. The call rests on the fitted dose curve; tested in HEK293 reporter line.

A short description of experiment [1]: qHTS for Inhibitors of the Functional Ribonucleoprotein Complex (vRNP) of Lassa (LASV) Arenavirus: LASV Primary Screen - GLuc reporter signal (AID 1347082). Further: nearly all actives have a fitted effect of over 60% in size. The settings on record: LASV minigenome vRNP, Gaussia luciferase reporter; series mostly up to 57.5 µM. A general note: qHTS replaces the single test concentration by a dilution series.
Experiment [2] is described as follows: qHTS for Inhibitors of the Functional Ribonucleoprotein Complex (vRNP) of Lassa (LASV) Arenavirus: Viability assay - alamar blue signal for LASV Primary Screen (AID 1347083). Further: nearly all actives have a fitted effect of over 80% in size. Conditions: cell viability, alamar blue fluorescence (LASV minigenome counter-screen); series mostly up to 57.5 µM.
Potency means the concentration at half of the fitted maximal effect.

As to `CN1C(=O)C(Cc2c[nH]c3ccccc23)NC1=S` (stereo not given), the Potency entry in experiment [1] and in experiment [2] was “inactive” throughout.
Regarding `O=C(O)CNC(=O)CNC(=O)CNC(=O)CSC(=O)c1ccccc1`, the Potency entry in experiment [1] and in experiment [2] was “inactive” in each case.
Regarding `CC1=C(C/C=C(\C)CCC[C@H](C)CCC[C@H](C)CCCC(C)C)C(=O)c2ccccc2C1=O`, the Potency entry in experiment [1] and in experiment [2] was “inactive” throughout.
`N[C@H]1C(O)O[C@H](CO)[C@@H](O)[C@@H]1O` (stereo not given in full): the Potency result in experiment [1] and in experiment [2] was “inactive” throughout.
For `Cc1[nH]nc2ccc(-c3cncc(OC[C@@H](N)Cc4ccccc4)c3)cc12`, the Potency in experiment [1] was 432 nM (active); in experiment [2], 172 nM (active).
The matching figures for `COc1cc2c(cc1OC)CC(=O)N(CCCN(C)C[C@H]1Cc3cc(OC)c(OC)cc31)CC2`: “inactive” and “inactive”.
For the molecule `CCn1cc(C(=O)O)c(=O)c2cc3c(cc21)OCO3`, the Potency result in experiment [1] and in experiment [2] was “inactive” throughout.
Take `COc1cccc2c1CCCC2CCCN1CCN(C2CCCCC2)CC1` (stereo not given): the Potency entry in experiment [1] and in experiment [2] was “inactive” in each case.
`O=C(NC1CCNCC1)c1[nH]ncc1NC(=O)c1c(Cl)cccc1Cl`: the results for the Potency in experiment [1] and in experiment [2] were 3430 nM (active) and 769 nM (active), respectively.
Consider `O=C1[C@H](Cc2ccc(O)cc2)N2C(=O)CCN(C(=O)NCc3ccccc3)[C@H]2CN1Cc1cccc2ccccc12`, for which the Potency in experiment [1] and in experiment [2] was 19300 nM (active) in each case.
For `NC(CO)C(=O)NNCc1ccc(O)c(O)c1O` (stereo not given), the Potency result in experiment [1] and in experiment [2] was “inactive” throughout.
As to `NCCO`, the Potency result in experiment [1] and in experiment [2] was “inactive” throughout.
Regarding `O=C1NS(=O)(=O)c2ccccc21`, the Potency entry in experiment [1] and in experiment [2] was “inactive” each time.
As for `[O-][n+]1cccc(/C(Cl)=N/OC[C@@H](O)CN2CCCCC2)c1`, the Potency entry in experiment [1] and in experiment [2] was “inactive” each time.
Regarding `N#CCNC(=O)c1ccc(-c2ccnc(Nc3ccc(N4CCOCC4)cc3)n2)cc1`, in experiment [1], the Potency result is “inactive”. In addition, the Potency in experiment [2] was 21700 nM (active).
The matching figures for `OC[C@H](Cc1ccccc1)Nc1nc(Oc2ccc3c(c2)CCC3)nc2c1ncn2Cc1ccc(-c2ccccc2)cc1`: “inactive” and “inactive”.
The matching figures for `CCCCC(CC)COC(=O)c1ccc(N(C)C)cc1` (stereo not given): “inactive” and “inactive”.
The matching figures for `CCCCCCCCCCCCCC(=O)OC(C)C`: “inactive” and “inactive”.
In the case of `COc1ccc(C=Cc2cc(OC)c(OC)c(OC)c2)cc1O`, the Potency result in experiment [1] and in experiment [2] was “inactive” throughout.
Regarding `CO[C@H]1C=CC=C(C)C(=O)NC2=CC(=O)C(NCCN(C)C)=C(C[C@@H](C)C[C@H](OC)[C@@H](O)[C@@H](C)C=C(C)[C@@H]1OC(N)=O)C2=O`, the Potency in experiment [1] was 685 nM (active); in experiment [2], 611 nM (active).
The matching figures for `C[C@]12CC[C@H](O)CC1=CC[C@@H]1[C@H]2CC[C@]2(C)C(c3cccnc3)=CC[C@H]12`: “inactive” and “inactive”.
For `c1ccc2[nH]ccc2c1`, the Potency result in experiment [1] and in experiment [2] was “inactive” each time.
With `O=C(Nc1cccnc1)N1CCC(Cc2cccc(Oc3ccc(C(F)(F)F)cn3)c2)CC1`, the figures for the Potency in experiment [1] and in experiment [2] were 21700 nM (active) and 15300 nM (active), respectively.
As to `C=CCn1c(=O)c2cnc(Nc3ccc(N4CCN(C)CC4)cc3)nc2n1-c1cccc(C(C)(C)O)n1`, the Potency in experiment [1] is 685 nM (active); in experiment [2] it was 172 nM (active).
The matching figures for `NCCCC(N)(C(=O)O)C(F)F` (stereo not given): “inactive” and “inactive”.
Regarding `CCN(CC)CCCCNc1nc2cc(Cl)c(Cl)cc2nc1-c1ccc(-c2cccs2)s1`, the Potency entry in experiment [1] and in experiment [2] was “inactive” each time.
Regarding `CC(C)(C(=O)NCC(F)(F)C(F)(F)F)C(=O)N[C@@H]1C(=O)Nc2ccccc2-c2ccccc21`, the Potency in experiment [1] was 24300 nM (active); in experiment [2] it was 19300 nM (active).
The matching figures for `O=C(O)c1ccc2c(c1)nc(Nc1cccc(Cl)c1)c1ccncc12`: “inactive” and “inactive”.
Take `CC(=O)N[C@@H](Cc1ccc(O)cc1)C(=O)O`: the Potency result in experiment [1] and in experiment [2] was “inactive” each time.
Take `Cc1cnc(-c2cnc(NCCNc3ccc(C#N)cn3)nc2-c2ccc(Cl)cc2Cl)[nH]1`: the Potency result in experiment [1] and in experiment [2] was “inactive” each time.
In the case of `CCOC(=O)C(=O)CCCCCCl`, the Potency entry in experiment [1] and in experiment [2] was “inactive” throughout.
For the molecule `CC(C)(C)c1nnc(NS(=O)(=O)c2ccccc2)s1`, the Potency entry in experiment [1] and in experiment [2] was “inactive” each time.
Regarding `NC(=O)c1ccc(-c2nc(-c3ccc4c(c3)OCO4)c(-c3ccccn3)[nH]2)cc1`, the Potency entry in experiment [1] and in experiment [2] was “inactive” in each case.
Regarding `CCOC(CN1C(=O)[C@](CC(=O)Nc2ccc(C)cc2)(NC(=O)Nc2ccc(C)cc2)c2ccccc21)OCC`, the Potency result in experiment [1] and in experiment [2] was “inactive” in each case.
Turning to `CC(C)=CCCC(C)=CCCC(C)=CCSc1ccccc1C(=O)O`, the Potency was 5440 nM (active) in experiment [1] and 2430 nM (active) in experiment [2].
Turning to `Cc1cc(-c2ccccc2)nnc1NCCN1CCOCC1`, the Potency entry in experiment [1] and in experiment [2] was “inactive” throughout.
With `CC1(C)OC2=C(C(=O)c3ccccc3C2=O)[C@H](NCc2ccccc2)[C@H]1O`, the Potency in experiment [1] was 2730 nM (active); in experiment [2], 3060 nM (active).
The matching figures for `O=C(O)c1ccc(-c2cc3cccnc3c(-c3ccc4nonc4c3)n2)cc1`: “inactive” and “inactive”.
`CC(=Cc1csc(C)n1)[C@@H]1C[C@H]2O[C@]2(C)CCC[C@H](C)[C@@H](O)[C@@H](C)C(=O)C(C)(C)[C@@H](O)CC(=O)O1`: the Potency entry in experiment [1] and in experiment [2] was “inactive” throughout.
As for `CCNC(=O)c1noc(-c2cc(C(C)C)c(O)cc2O)c1-c1ccc(CN2CCOCC2)cc1`, the results for the Potency in experiment [1] and in experiment [2] were 611 nM (active) and 273 nM (active), respectively.
